# Assay outcomes (PubChem BioAssay)
# KDM5B inhibitor: blocks human KDM5B histone demethylase activity; Q9UGL1; KDM5B demethylase, FDH-coupled NADH fluorescence (FDH is formaldehyde dehydrogenase); Potency, µM (top dose mostly 57.7 µM), usual class: inhibitors; 220,000 compounds, 2.6% hits; AID 1347165; active = well fitted inhibition curve with a large enough effect; also: nearly all actives have a fitted effect of over 70% in size
#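 Compound dilutions met 200 nM (final) KDM5BΔAP for 10 min at room temperature before substrate addition. The substrate mix held 12.5 µM H3K4me3 with cofactors 25 µM α-ketoglutarate and 50 µM Fe²⁺. NADH signal gain over 30 min defined activity.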
# Hits are given with their value; . = inactive. The full list was thinned out, with hits kept by preference.
SMILES,KDM5B inhibitor
COC(=O)c1cccc(C(=O)N2CCC(Cc3nc(-c4ccc(F)cc4)no3)CC2)c1,.
Cc1nn(CC(=O)NCCCN2CCCCC2)c(=O)c2nc(-c3ccccc3)sc12,32µM
Cc1noc(-c2ccc3c(c2)OCO3)c1C(=O)NCc1cccc(Cl)c1,32µM
N#CCN(C(=O)c1ccccc1)C1CC1,.
CCOc1ccccc1/C=C1\NC(=O)NC1=O,.
Cc1cc(-c2nc(-c3ccc4c(c3)OCO4)no2)n[nH]1,.
CC(C)CNc1nc(-c2ccc3c(c2)NC(=O)CO3)cs1,.
COc1ccc(N2CC(c3noc(-c4ccc(Cl)cc4)n3)CC2=O)cc1 (centres undefined),.
O=C(Cn1ccn2nc3c(c2c1=O)CCCC3)NCc1ccc(F)cc1,.
CCN(c1ccccc1)S(=O)(=O)c1ccc(C(=O)NC2CC(C)(C)NC(C)(C)C2)cc1,.
CC1=CC(=O)C2C3C=CC(C3)C2/C1=N/OC(=O)c1ccc(C)cc1 (centres undefined),.
O=C(NCCN1CCOCC1)c1nn(Cc2ccccc2)c(=O)c2ccccc12,.
O=C(Nc1ccccc1Br)c1cc2ccc(O)cc2oc1=O,.
CCOC(=O)c1cccc(Nc2nc3ccccc3nc2NS(=O)(=O)c2ccc(C)cc2)c1,.
Cn1c(=O)c2ccnn2c2ccc(C(=O)Nc3ccc(N4CCOCC4)cc3)cc21,.
C=CCNC(=O)N(C)Cc1ccc(C(N)=O)cc1,.
COc1ccccc1CC(=O)Nc1cnc(-c2cccnc2)nc1,.
CN(C)Cc1cn2c(=O)n(C)cc(-c3ccccc3Oc3ccccc3)c2n1,.
c1ccc(CN2Cc3[nH]cnc3C[C@H]2c2nc(-c3ccncc3)no2)cc1,.
COc1ncccc1-c1cnc2[nH]cc(CC(=O)Nc3ccncc3)c2c1,39.8µM
COc1ccc(CN2CCNc3cc(Nc4ccccc4)ncc3C2)cc1O,28µM
COc1ccc(NC(=O)c2cn3ccnc(-c4ccc(C)cc4)c3n2)c(OC)c1,.
CN(Cc1cccnc1)c1ccc2ncc(Nc3cccc(N[S+](C)(=O)[O-])c3)n2n1,17.8µM
COc1ccccc1C(=O)NC1CCN(c2cc(C(F)(F)F)nc(C)n2)CC1,.
CC(=O)c1csc(NC(=O)CN(C)S(=O)(=O)c2ccc(F)cc2)n1,.
O=C(NC1CC1)c1nc(-c2ccccc2)c2ccccn12,.
COc1ccc(/C=C/c2ccc3c(c2)C(=O)N2CC[C@H](N)[C@H]2C(=O)N3)cc1,35µM
O=C1/C(=C/c2ccsc2)CCc2ccccc21,.
N#Cc1cccc(C(=O)NCC(=O)N2CCCCCCNC(=O)CC2c2ccccc2)c1 (centres undefined),.
